Results as given in PubChem BioAssay (NCI).
This is part of a sample that, as a whole, favours compounds with a hit. Of some 79,000 tested, about 15% had one in any assay. Unmarked numbers belong to inactive results. The source made the active and inactive calls. Cut-off read from the data, not from the text of the source: active = growth inhibition above about 70%; inactive = the rest.

Assays:
[1] = NCI Yeast Anticancer Drug Screen. Data for the rad50 strain (AID 155);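 note: 0% = growth of vehicle-only cultures of the same strain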; conditions: S. cerevisiae rad50 strain growth inhibition; at 50.0 µM; hits give high values
Outline: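 Relative growth inhibition (compound vs vehicle) was measured in yeast with a defined repair-gene alteration.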

[2] = NCI Yeast Anticancer Drug Screen. Data for the mec2-1 strain (AID 157); conditions: S. cerevisiae mec2-1 strain, at 50.0 µM, hits give high values
Outline: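 Test agents were screened against the mec2-1 yeast strain, with defined DNA repair or cell cycle alteration. Growth was scored as inhibition against vehicle-only controls.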

[3] = NCI Yeast Anticancer Drug Screen. Data for the sgs1 mgt1 strain (AID 161);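 note: 0% = growth of cultures given vehicle only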; conditions: S. cerevisiae sgs1 mgt1 strain, at 50.0 µM, hits give high values
Outline: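 Read-out: growth inhibition vs vehicle controls. Cells: mutant yeast strain deficient in DNA damage repair.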

[4] = NCI Yeast Anticancer Drug Screen. Data for the cln2 rad14 strain (AID 165);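 note: 0% = growth equal to vehicle treated cultures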; conditions: S. cerevisiae cln2 rad14 strain, at 50.0 µM, hits give high values
Outline: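 Growth of compound-exposed yeast (cln2 rad14 genotype) measured and expressed as inhibition relative to vehicle.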

[5] = NCI Yeast Anticancer Drug Screen. Data for the bub3 strain (AID 167); conditions: S. cerevisiae bub3 mutant strain, at 50.0 µM, hits give high values
Outline: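 Screening used yeast with an engineered genetic alteration affecting cell cycle control. Compound-exposed cultures were compared with vehicle cultures, and reduced growth was taken as inhibition.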

[6] = NCI Yeast Anticancer Drug Screen. Data for the mlh1 rad18 strain (AID 175); conditions: S. cerevisiae mlh1 rad18 strain growth inhibition; at 50.0 µM; hits give high values
Outline: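 In this whole-cell yeast screen, a strain with altered DNA damage repair is challenged with compound, and its growth is measured against matched vehicle-treated controls.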

| Compound | growth inhibition [1] | growth inhibition [2] | growth inhibition [3] | growth inhibition [4] | growth inhibition [5] | growth inhibition [6] |
| --- | --- | --- | --- | --- | --- | --- |
| CCOC(=O)CC(NC(=O)CC(N)C(=O)O)C(=O)OCC (stereo not drawn) | 7.15% | 3% | -2.7% | -1.25% | -0.3% | -3.25% |
| Fc1c(F)c(F)c(SN=S=Nc2ccccc2)c(F)c1F | 13.4% | 12.1% | 13.3% | -1.35% | 15.1% | 26.9% |
| CC(C)N(C(=O)c1cccc(C(=O)N(C(C)C)C(C)C)c1)C(C)C | 12.7% | 2.45% | 0.25% | 11.3% | 16.9% | 33.4% |
| CNC(=O)OCc1c(C)oc(-c2ccc(Cl)c(Cl)c2)c1COC(=O)NC | 47.5% | -7.15% | 34.5% | 24.1% | 12.3% | 14.4% |
| CCN(CC)CCS(=O)(=O)CCS(=O)(=O)CCN(CC)CC | 18.5% | 10.9% | 25.2% | 25.2% | 4.4% | 14.2% |
| CC(=O)Nc1nnc(C)o1 | -0.85% | -3.5% | -1.55% | -40.6% | 10.3% | -2.05% |
| COc1ccc(C2(C(=O)O)CC(C)=C(C)CC2C(=O)O)cc1 (stereo not drawn) | -1.45% | -9.05% | -5.25% | 0.6% | -11.7% | 7% |
| C=CCOC(=O)c1ccco1 | 5.6% | -6.3% | 2.35% | -1.4% | 0.45% | 2.05% |
| CN(C)C1=C(c2ccccc2)C(=O)C(c2ccccc2)=C1c1ccccc1 | 39.8% | 3.25% | 22.1% | -32.3% | 7.05% | 13.3% |
| ClCCOCOc1ccc2ccccc2c1 | 29.6% | 23.9% | 43.6% | 16.7% | 26.6% | 26.9% |
| CC(=O)Nc1ccc(S(=O)(=O)N/N=C/c2ccco2)cc1 | 23.1% | 1.2% | 5.7% | -30.6% | 4.1% | 33.6% |
| Nc1ccc(S(=O)(=O)O)cc1[N+](=O)[O-] | 4.4% | 3.8% | -3.75% | 1% | 5.8% | 12.6% |
| CC1(C)CC(=O)C(CC2=C(N)CC(C)(C)CC2=O)=C(N)C1 | 1.8% | 5.8% | 9.9% | -13.3% | 10.6% | 31.7% |
| CCc1cc2ccccc2oc1=O | -1.1% | 3.65% | 0.1% | -18.1% | 1.55% | -5.85% |
| c1ccc(N=C2CCCCCC2)cc1 | -1.85% | 14.2% | -5.8% | 7.15% | -9.25% | -6.7% |
| O=C(O)/C(=C/c1ccccc1[N+](=O)[O-])c1ccccc1 | 40.1% | -16.1% | 20.5% | 17.5% | -8.85% | -12.7% |
| CN(Cc1ccccc1)C(=O)c1ccc(Cl)cc1 | -1.35% | 3.75% | 6.25% | 0.6% | 1.25% | -0.1% |
| NC(CSS(=O)(=O)O)=NCC1CC2CCC1C2 (stereo not drawn) | 3.25% | 6.2% | -3.85% | 6.95% | 4.4% | 12.3% |
| CC(C)N(C(=O)C12C3C4C1C1C2C3C41C(=O)C(C)(C)C)C(C)C (stereo not drawn) | 43% | 28.9% | 52% | 61% | 41% | 50.8% |

| Compound | growth inhibition [1] | growth inhibition [2] | growth inhibition [3] | growth inhibition [4] | growth inhibition [5] | growth inhibition [6] |
| --- | --- | --- | --- | --- | --- | --- |
| c1ccc(SC2(Sc3ccccc3)CCCC2)cc1 | -9.15% | -22.1% | -12.2% | -0.5% | -24.6% | -17.4% |
| CCCC(=O)Oc1ccc(C(C)(C)C)cc1C | -5.65% | -19.1% | 3.4% | -19.3% | -0.5% | -8.6% |
| CNC(=O)N(CC1CCCCC1)c1nc2c(=O)n(C)c(=O)[nH]c2s1 | -4.75% | -5.9% | -1% | -22.7% | -4.25% | -3.6% |
| CC(=O)c1c(-c2nc(=S)[nH]c(C)c2C(C)=O)nc(=S)[nH]c1C | 15.1% | 9.95% | 6.3% | 0.45% | -1.45% | 16.8% |
| O=C(Nc1nc2ncn(CC(COc3ccccc3)OC(=O)c3ccccc3)c2c(=O)[nH]1)c1ccccc1 (stereo not drawn) | -9.85% | 9.55% | 6.5% | 15.2% | 12.2% | -6.65% |
| C=CCCCCCCCCC(=O)NCCCN1CCOCC1 | 77.5% (active) | 76.1% (active) | 93.5% (active) | 83.6% (active) | 85% (active) | 94.7% (active) |
| CC(=O)Oc1ccc2c(c1)CC[C@@H]1C2[C@@H](O[N+](=O)[O-])C[C@@]2(C)C1CC[C@@H]2O[N+](=O)[O-] (stereo partly drawn) | 24.4% | 7.9% | 15.2% | 10.1% | 10.1% | 14.8% |
| CCOC(=O)C(Cc1ccc(O)cc1)NC(=O)c1cc2c(cn1)[nH]c1ccccc12 (stereo not drawn) | 11% | 16.2% | 7.45% | -19.8% | -1% | 4.65% |
| CCOC(=O)CCCN1CCC=C(C#N)C1 | 13% | -2.2% | 6.7% | -7.7% | 13% | 7.85% |
| CC(O)CN1c2ccccc2Sc2ccc(Cl)cc21 (stereo not drawn) | 19.2% | 10.9% | 3.35% | 17.1% | -4.9% | 12.8% |
| C=CC1CNCCC1CC(=O)OCC (stereo not drawn) | -16.6% | -5.55% | 3% | -12.4% | 4.45% | -24.4% |
| CC(Oc1cc2oc(=O)cc(-c3ccccc3)c2cc1Cl)C(=O)O (stereo not drawn) | -13.6% | 9.45% | 7.05% | 14.7% | -9.35% | -7.1% |
| O=C1OC2(c3ccc(O)cc3Oc3cc(O)ccc32)c2ccccc21 | 6.6% | 0.55% | 10.2% | 26.7% | -0.05% | -1.2% |
| O=[N+]([O-])/C(Cl)=C(\NCCO)C(Cl)=C(Cl)Cl | 15.6% | 19% | 38% | 17.1% | 23.9% | -2.3% |
| CC#CCC1CCC(OCC)=CC1=O (stereo not drawn) | 10.4% | 9.25% | 12.2% | -20% | 5.9% | 17.1% |
| O=C(Oc1c(Cl)c(Cl)c(Cl)c(Cl)c1Cl)c1ccc([N+](=O)[O-])cc1 | -27.6% | -1.55% | -26.6% | -49% | 3.9% | -9.25% |
| COC(=O)C1=C(C)N(NC(N)=O)C2(N)N(NC(N)=O)C(C)=C(C(=O)OC)C12C#N (stereo not drawn) | -23.5% | -11.6% | -44.6% | 5.8% | 2.55% | -16.4% |
| CC(=O)CCCCCCCCCCCCCC(C)=O | -18.1% | -5.1% | -21.1% | -10.8% | 6.25% | -6% |
| NC(=O)C1=CCCC1 | 6% | -0.1% | 0.5% | 10.2% | 12.8% | -3.3% |
